KB-3-1 tox: kills parental KB-3-1 adenocarcinoma cells. KB-3-1 viability, CellTiter-Glo ATP luminescence, 72 h. Potency, µM (titrated, usually from 46.1 µM), actives largely listed as cytotoxic. 400,000 tested, 1.4% active. AID 1347075; further: on the % scale 0 is the no-effect control and ±100 the full control effect; nearly all actives have a fitted effect of over 60% in size
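Parental KB-3-1 adenocarcinoma cells in phenol-red-free DMEM with 10% FBS were pin-treated with compounds at several concentrations, incubated 72 h at 37 °C, and viability read by CellTiter-Glo luminescence; concentration-effect curves were fitted after normalization.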
MCF10A rereplic: DNA re-replication induction in MCF 10a cells | MCF 10A DNA re-replication, Hoechst nuclear intensity, 48 h | Potency, µM (highest dose often 46.1 µM), inactives show top-dose activity, positive = re-replication, usual class: activators | 350,000 tested, 2.9% active; further: % of control where 0% means no effect; nearly all actives have a fitted effect of over 50% in size
ALOX12 inh: inhibitors of human 12S-lipoxygenase ALOX12. P18054. purified 12hLO, xylenol orange hydroperoxide absorbance. Potency, µM (top dose mostly 108 µM), without a hit: at the top dose activity change, negative = inhibition, actives largely listed as inhibitors. 580,000 tested, 1.1% active; further: on the % scale 0 is the no-effect control and ±100 the full control effect
Target sequence (P18054 whole entry, looked up): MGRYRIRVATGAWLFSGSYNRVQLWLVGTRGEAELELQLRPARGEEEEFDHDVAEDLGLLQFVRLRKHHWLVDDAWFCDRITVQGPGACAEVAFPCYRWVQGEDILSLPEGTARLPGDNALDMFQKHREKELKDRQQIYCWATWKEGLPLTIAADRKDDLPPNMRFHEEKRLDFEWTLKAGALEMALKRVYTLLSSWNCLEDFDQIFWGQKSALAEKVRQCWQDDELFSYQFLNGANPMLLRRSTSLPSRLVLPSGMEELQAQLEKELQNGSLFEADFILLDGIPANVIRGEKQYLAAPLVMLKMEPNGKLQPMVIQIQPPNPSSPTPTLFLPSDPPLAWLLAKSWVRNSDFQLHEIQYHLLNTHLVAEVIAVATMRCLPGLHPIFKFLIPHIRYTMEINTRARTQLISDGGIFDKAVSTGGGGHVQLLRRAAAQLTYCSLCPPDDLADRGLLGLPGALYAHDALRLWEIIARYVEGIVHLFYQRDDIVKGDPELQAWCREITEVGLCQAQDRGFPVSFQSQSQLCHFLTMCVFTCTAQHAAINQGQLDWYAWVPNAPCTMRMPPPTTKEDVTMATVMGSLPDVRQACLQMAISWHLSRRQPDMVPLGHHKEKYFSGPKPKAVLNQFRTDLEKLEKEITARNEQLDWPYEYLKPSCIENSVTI
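Purified human 12hLO (150 nM final) in 25 mM Hepes, 0.01% Triton X-100, pH 7.0 was preincubated 15 min at room temperature with compound. Then 40 uM arachidonic acid was added, 30 min. Hydroperoxide was read by Fe-XO absorbance ratio 573/405 nm.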
SW480 rereplic: DNA re-replication induction in SW480 cells; Potency, µM (doses to about 46.1 µM), inactives show top-dose re-replication activation, most hits filed as activators; SW480 DNA re-replication, Hoechst DNA content imaging, 48 h; AID 624297; 340,000 tested, 1.8% active; further: % of control where 0% means no effect; nearly all actives have a fitted effect of over 55% in size
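Treated cells incubate 48 hr (37 C, 5% CO2), are stained 40 min with Hoechst, and nuclear fluorescence is enumerated; a rise in nuclei with high DNA signal marks re-replication.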
KB-V1 cytotox: KB-V1 MDR subline cytotoxicity; 400,000 tested, 3.4% active; Potency, µM (highest dose often 46.1 µM), actives largely listed as cytotoxic; KB-V1 MDR cells viability, CellTiter-Glo, 72 h; AID 1347076; further: on the % scale 0 is the no-effect control and ±100 the full control effect; nearly all actives have a fitted effect of over 60% in size
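In this primary screen, KB-V1 cells overexpressing P-gp are incubated with library compounds (lowest to highest concentration) for 72 h at 37 degrees C before a luminescent ATP viability read.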
PINK1 expr mod: changes PINK1 expression; PINK1 immunofluorescence, high-content cytometry, 24 h; Potency, µM (titrated, usually from 76.6 µM), without a hit: at the highest dose activation (PINK1 increase), most hits filed as activators; 410,000 tested, 0.2% active; active means well fitted activation curve with a large enough effect; inconclusive means small, poorly fitted or top-dose-only effect; cell line not stated here; further: % of control where 0% means no effect; nearly all actives have a fitted effect of over 65% in size
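Compound titrations (5 concentrations, 24 h) on a stable cell line; DMSO and CCCP controls. Endpoint: fixed-cell PINK1 immunofluorescence with mitochondrial, cell and nuclear markers, scanned by microplate cytometer.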
Numbers without * were called inactive; ! = repeats disagree; [ ] = dose if it differs, or a comment. An excerpt weighted towards active compounds, which were near 5.8% of everything screened. Unless noted, the call rests on the fitted dose curve; in most records, active means well fitted curve in the direction sought with a large enough effect; inconclusive means small, poorly fitted or top-dose-only effect, or another doubt; inactive means no such curve, though single readings can be large; an effect the other way counts as inactive or inconclusive. Potency means the concentration at half of the fitted maximal effect.

For CCCNC(=O)NC(=O)CN(C)CC(=O)Nc1ccccc1CC the results were ALOX12 inh 21.7%.
Cc1cccn2c(=O)c3cc(C(=O)NC4CCCC4)c(=N)n(CC4CCCO4)c3nc12 (centres undefined) was read as KB-3-1 tox inconclusive, MCF10A rereplic 9.2µM*, ALOX12 inh -27.9%, SW480 rereplic inconclusive, KB-V1 cytotox inconclusive and PINK1 expr mod 3.4%.
Cc1ccccc1-c1nnc(SCC(=O)NC2CCCCC2)o1 was read as KB-3-1 tox inactive, MCF10A rereplic -3.1%, ALOX12 inh -9.6%, SW480 rereplic 2.5%, KB-V1 cytotox inactive and PINK1 expr mod 0.1%.
Screening O=C1C=CC2(O[C@H](c3ccccc3)[C@@H](c3ccccc3)O2)[C@H](Sc2ccccc2O)C1 returned KB-3-1 tox 3.26µM*, MCF10A rereplic inconclusive, ALOX12 inh inconclusive, SW480 rereplic inconclusive, KB-V1 cytotox inconclusive and PINK1 expr mod 10.0%.
`CC(C(=O)Nc1ccccc1-c1ccccc1)N1CCN(S(=O)(=O)c2ccccc2)CC1` (centres undefined) gave KB-3-1 tox inactive, MCF10A rereplic inconclusive, ALOX12 inh 22.3%, SW480 rereplic 11.5%, KB-V1 cytotox 2.91µM* and PINK1 expr mod 0.4%.
Screening COc1ccc(/C=C/C(=O)N2CCCc3ccccc32)cc1 returned KB-3-1 tox inactive, MCF10A rereplic inconclusive, ALOX12 inh 1.9%, SW480 rereplic inconclusive, KB-V1 cytotox 13µM* and PINK1 expr mod 1.8%.
Screening Cc1nc2c(OCc3ccc(C(F)(F)F)cc3)cccn2c1N(C)CC1CC1 returned KB-3-1 tox inactive, ALOX12 inh -23.9%, KB-V1 cytotox inactive and PINK1 expr mod inconclusive.
CC(=O)N1CC(=O)N=C1SCC(=O)Nc1nc(C)c(-c2ccccc2)s1 was read as KB-3-1 tox inconclusive, MCF10A rereplic inconclusive, ALOX12 inh 0.0%, SW480 rereplic 2.3%, KB-V1 cytotox 13µM* and PINK1 expr mod 1.8%.
Screening COc1cc2cc(CN3CCC[C@@H]3CO)c(-c3cccc(Cl)c3)nc2cc1OC returned ALOX12 inh 88.3%.
Screening Cc1c(C(=O)NCc2ccccn2)oc2c(Cl)cccc12 returned KB-3-1 tox inactive, MCF10A rereplic 12.1%, ALOX12 inh 17.8%, SW480 rereplic 0.4%, KB-V1 cytotox 8.2µM* and PINK1 expr mod -0.3%.
Screening O=C(NC(=S)Nc1cccc(Cl)c1N1CCCCC1)c1cccs1 returned KB-3-1 tox inconclusive, MCF10A rereplic 3.26µM*, ALOX12 inh inconclusive, SW480 rereplic inconclusive, KB-V1 cytotox inconclusive and PINK1 expr mod inconclusive.
Screening C(=C\c1c[nH]c2ccccc12)/c1ccnc2ccccc12 returned KB-3-1 tox inactive, KB-V1 cytotox inactive and PINK1 expr mod 0.9%.
Screening CC(C)(C)c1cc(C(=O)OCCN2CCCCC2)cc(C(C)(C)C)c1 returned ALOX12 inh 7.08µM*.
Nc1nc(Nc2ccccc2)nc2ccccc12 was read as KB-3-1 tox inconclusive, MCF10A rereplic 0.0%, ALOX12 inh inconclusive, SW480 rereplic -8.0%, KB-V1 cytotox inconclusive and PINK1 expr mod 1.5%.
CSc1ccc(CN2CCC(Cc3ccccc3)CC2)cc1 was read as KB-3-1 tox inconclusive, MCF10A rereplic 22.9%, ALOX12 inh 1.58µM*, SW480 rereplic 1.7%, KB-V1 cytotox inactive and PINK1 expr mod 17.4%.
`Cc1cc(C)cc(C(=O)NC(CC(N)=O)c2ccc(N3CCC(Cc4ccccc4)CC3)c([N+](=O)[O-])c2)c1` (centres undefined) gave KB-3-1 tox inactive, MCF10A rereplic 0.2%, ALOX12 inh -4.6%, SW480 rereplic -2.7%, KB-V1 cytotox inactive and PINK1 expr mod -0.5%.
Screening CCOc1ccc(C(=O)c2ccc(OCC)c(N)c2)cc1N returned KB-3-1 tox inconclusive, MCF10A rereplic 18.4µM*, ALOX12 inh 8.2%, SW480 rereplic inconclusive, KB-V1 cytotox inactive and PINK1 expr mod 1.2%.
OC(COc1c(F)cc(Br)cc1F)CN1CCN(c2ccc(F)cc2)CC1 (centres undefined) was read as KB-3-1 tox inconclusive, MCF10A rereplic 17.4%, ALOX12 inh inconclusive, SW480 rereplic -3.5%, KB-V1 cytotox 16.4µM* and PINK1 expr mod inconclusive.
`CCCCCCCn1ccc(=N)cc1` gave KB-3-1 tox 4.61µM*, MCF10A rereplic inconclusive, ALOX12 inh 0.0%, SW480 rereplic inconclusive, KB-V1 cytotox inactive and PINK1 expr mod inconclusive.
`CCN(CC)CC(=O)c1c(C)n(C)c2ccc(OC)cc12` gave KB-3-1 tox inactive, ALOX12 inh 7.94µM*, KB-V1 cytotox inconclusive and PINK1 expr mod 0.9%.
`COc1ccc(/C=C(/NC(=O)c2ccco2)C(N)=O)cc1` gave ALOX12 inh -15.5%.
O=C(c1ccncc1)N(Cc1ccccc1)Cc1nc2ccccc2c(=O)[nH]1 was read as KB-3-1 tox inactive, MCF10A rereplic 0.4%, ALOX12 inh -4.8%, SW480 rereplic 0.9%, KB-V1 cytotox inactive and PINK1 expr mod 1.1%.
Screening CCOc1ccc(-c2[nH]ncc2-c2ccccc2OC)c(O)c1 returned ALOX12 inh -23.9%.
For N#Cc1nc(-c2ccc(Cl)cc2)oc1NCc1ccco1 the results were KB-3-1 tox inactive, MCF10A rereplic 14.6µM*, ALOX12 inh 116.2%[57.4 µM], SW480 rereplic -5.2%, KB-V1 cytotox inactive and PINK1 expr mod -0.4%.
Screening CC(C)(C)C(=O)N1N=C(c2cccs2)CC1c1ccc2nccnc2c1 (centres undefined) returned ALOX12 inh 1.3%.
Screening Cc1cc(NC(=O)CSc2nnnn2-c2ccc(C)c(C)c2)n(-c2ccccc2)n1 returned ALOX12 inh 16.2%.
O=C(CSc1nncn1-c1ccccc1)Nc1cccc(S(=O)(=O)N2CCCC2)c1 was read as ALOX12 inh 3.2%.
CC1C[N+](=C2C=C(N3CCOCC3)CC(C)(C)C2)CC(C)O1 (centres undefined) was read as KB-3-1 tox inactive, MCF10A rereplic 0.5%, ALOX12 inh 28.2µM*, SW480 rereplic 0.8%, KB-V1 cytotox inactive and PINK1 expr mod 0.5%.
`O=S(=O)(c1ccc2c(c1)nc(COc1ccc(Cl)cc1)n2CC1CCCO1)N1CCOCC1` (centres undefined) gave KB-3-1 tox inactive, MCF10A rereplic 10.1%, ALOX12 inh 1.7%, SW480 rereplic 8.4%, KB-V1 cytotox 23.1µM* and PINK1 expr mod -0.4%.
`CC(=O)NNC(=S)Nc1ccc(F)cc1F` gave ALOX12 inh 33.2%.

Screening data as filed in PubChem.
